Results reported in PubChem BioAssay.
Values joined by “and” are separate entries in the source; they are usually repeats but may differ in a detail not shown here. Equal entries are not always repeated. Active and inactive are the calls of the source. Unless noted, no rule for the calls is given here.

What was measured:
[1] = HepG2 liver cancer cell viability effects, profiling panel, resazurin fluorescence, 24 h, PK04 Diversity Set (AID 1172); conditions: higher = more signal; also: test concentration not given here
[2] = basal S. cerevisiae growth modulation, no modifier, primary screen, OD600, strain BY4716, 24 h, basal condition (AID 1173); conditions: OD600, 24 h, higher = more signal, called active from +8 up or from −8 down
[3] = MM1S myeloma cell viability, profiling panel, resazurin fluorescence, basal, 24 h, PK04 Diversity Set (AID 1174); conditions: higher = more signal, called active from +8 up or from −8 down;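 also: MM1S multiple myeloma cell line; test concentration not given here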
[4] = target: Dihydroorotate dehydrogenase (quinone), mitochondrial (Plasmodium falciparum (isolate 3D7)) (UniProt Q08210); test: PfDHODH enzyme inhibitors, primary screen, biochemical, C-terminal His tag, absorbance 600 nm (AID 1175); conditions: DCIP absorbance 600 nm, higher = more signal, called active from +8 up or from −8 down;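 also: recombinant parasite enzyme with a five histidine tag at its C terminus; test concentration not given here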
[5] = P. aeruginosa biofilm formation inhibitors, primary screen, strain PAO1, LB-PBS medium, absorbance 600 nm (AID 1176); also: test concentration not given here; conditions: P. aeruginosa PAO1 growth/biofilm, A600, 12 h; higher = more signal
[6] = S. cerevisiae RM11-1a growth modifiers, primary screen, strain RM11-1a, OD600, basal, 24 h (AID 1177); conditions: OD600, 24 h, higher = more signal, called active from +8 up or from −8 down;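 also: cultures grown under basal conditions with no added stressor; test concentration not given here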
[7] = E. coli acrAB mutant growth effects, primary screen, E. coli filamentation inducers, strain DRC39, OD650, 24 h (AID 1178); conditions: higher = more signal, called active from +8 up or from −8 down;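 also: growth measured as culture turbidity by optical density at 650 nm; test concentration not given here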
[8] = E. coli acrAB mutant growth effects, primary screen, E. coli filamentation inducers, strain DRC39, OD650, 48 h (AID 1179);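 also: screen aims at cell division blockers that make cells filament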; conditions: E. coli DRC39 delta-acrAB growth, higher = more signal, called active from +8 up or from −8 down
[9] = RPMI8226 myeloma cell viability, profiling panel, resazurin fluorescence, basal, 24 h, PK04 Diversity Set (AID 1180); conditions: higher = more signal;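 also: RPMI8826 multiple myeloma cell line at 5000 cells per well; test concentration not given here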
[10] = target: E3 ubiquitin-protein ligase XIAP (Homo sapiens) (UniProt P98170); test: XIAP binders, primary screen, biophysical, small-molecule microarray, fluorescence 635 nm (AID 1181); conditions: small-molecule microarray binding, higher = more signal;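 also: score merges 667 nm emission and signal to noise over triplicate slides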
E3 ubiquitin-protein ligase XIAP (Homo sapiens), sequence (P98170 whole entry, looked up): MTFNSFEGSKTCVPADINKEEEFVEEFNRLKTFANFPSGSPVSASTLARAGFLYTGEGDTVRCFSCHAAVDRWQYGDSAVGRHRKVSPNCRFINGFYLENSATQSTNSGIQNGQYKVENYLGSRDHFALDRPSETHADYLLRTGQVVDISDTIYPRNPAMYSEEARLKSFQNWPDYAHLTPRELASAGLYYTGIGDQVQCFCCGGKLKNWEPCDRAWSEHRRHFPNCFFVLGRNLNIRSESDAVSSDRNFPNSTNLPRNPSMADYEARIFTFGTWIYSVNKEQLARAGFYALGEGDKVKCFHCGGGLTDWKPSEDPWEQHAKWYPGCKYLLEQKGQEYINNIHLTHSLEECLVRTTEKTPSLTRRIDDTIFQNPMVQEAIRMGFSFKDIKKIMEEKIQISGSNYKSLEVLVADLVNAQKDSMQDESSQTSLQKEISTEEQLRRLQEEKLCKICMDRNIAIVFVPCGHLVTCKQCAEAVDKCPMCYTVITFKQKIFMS

Dihydroorotate dehydrogenase (quinone), mitochondrial (Plasmodium falciparum (isolate 3D7)), sequence (Q08210 whole entry, looked up): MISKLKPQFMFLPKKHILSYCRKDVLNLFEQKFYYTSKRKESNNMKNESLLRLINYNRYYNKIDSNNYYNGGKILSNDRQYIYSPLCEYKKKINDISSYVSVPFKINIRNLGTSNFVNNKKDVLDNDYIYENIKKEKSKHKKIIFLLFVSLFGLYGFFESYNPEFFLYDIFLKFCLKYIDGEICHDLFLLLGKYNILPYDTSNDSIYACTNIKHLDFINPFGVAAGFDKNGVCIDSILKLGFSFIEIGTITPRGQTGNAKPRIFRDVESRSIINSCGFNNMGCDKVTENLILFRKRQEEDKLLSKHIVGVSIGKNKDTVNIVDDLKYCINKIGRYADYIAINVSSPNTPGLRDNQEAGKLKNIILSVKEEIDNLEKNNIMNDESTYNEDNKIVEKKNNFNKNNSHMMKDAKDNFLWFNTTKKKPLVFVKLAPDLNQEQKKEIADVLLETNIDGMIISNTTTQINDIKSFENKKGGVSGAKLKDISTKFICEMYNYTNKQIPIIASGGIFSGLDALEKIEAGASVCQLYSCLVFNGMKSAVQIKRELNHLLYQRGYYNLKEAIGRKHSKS

Compound | z-score [1] | z-score [2] | z-score [3] | composite z-score [4] | z-score [5] | z-score [6] | z-score [7] | z-score [8] | z-score [9] | composite z-score [10]
C=CCN(C(=O)C(c1cccs1)N(C(=O)/C=C\C(=O)O)c1ccc(CCO)cc1)C(C)(C)C (centres undefined) | -0.388 and -0.35 | -2.06 (inactive) and -0.483 (inactive) | 0.448 (inactive) and 0.224 (inactive) | -2.45 (inactive) and -0.818 (inactive) | 0.289 (inactive) and -0.332 (inactive) | -0.0345 (inactive) and -0.122 (inactive) | 0.592 (inactive) and -0.113 (inactive) | 0.864 (inactive) and 0.356 (inactive) | 0.0456 and 0.0755 | -0.232 and -0.145
C[C@@H](c1ccccc1)N1C(=O)[C@H]2[C@H]3[C@H](O)[C@H](O)CC(=O)[C@@H]3CC[C@H]2C1=O | -0.7 | -1.05 (inactive) | 0.295 (inactive) | -1.59 (inactive) | 0.377 (inactive) | -2.9 (inactive) | -0.579 (inactive) | -0.954 (inactive) | -0.62 | -0.163
C=CC[C@@H](O)c1ccc(O)c2ccccc12 | 0.202 and -0.349 | -17.2 (active) and -17.3 (active) | -2.06 (inactive) and -2.1 (inactive) | -2.37 (inactive) and -3.1 (inactive) | 1 (inactive) and 1.33 (inactive) | -0.508 (inactive) and 0.0761 (inactive) | 1.2 (inactive) and -0.0099 (inactive) | 0.635 (inactive) and -0.379 (inactive) | -0.947 and -1.55 | 0.205 and 0.0537
CCN1C(=O)[C@H]2[C@H]3[C@H](O)[C@H](O)CC(=NNC(=O)OCc4ccc(OC)cc4)[C@H]3CC[C@H]2C1=O | -1.02 | 0.199 (inactive) | -2.24 (inactive) | -0.223 (inactive) | -0.273 (inactive) | 0.632 (inactive) | -0.0482 (inactive) | 0.559 (inactive) | -1.38 | 0.0322
C=CCN(Cc1ccccc1)C(=O)C(c1cccs1)N(C(=O)/C=C\C(=O)O)c1ccc(CCO)cc1 (centres undefined) | -0.42 and -0.633 | 0.0593 (inactive) and -0.0181 (inactive) | -0.0351 (inactive) and -0.273 (inactive) | -0.866 (inactive) and -0.0473 (inactive) | -0.208 (inactive) and 0.233 (inactive) | 0.374 (inactive) and 0.514 (inactive) | 0.866 (inactive) and 0.736 (inactive) | 0.722 (inactive) and 0.609 (inactive) | 0.565 and -0.122 | -0.0987 and 0.035
C[C@@H]1CC[C@@H](C(=O)O)N[C@H]1c1ccc(-c2ccco2)cc1 | 0.443 | -0.319 (inactive) | 0.603 (inactive) | 0.268 (inactive) | -0.151 (inactive) | -0.0212 (inactive) | 0.127 (inactive) | -0.551 (inactive) | 0.285 | 0.012
C=CCN(C(=O)C(c1cccs1)N(C(=O)/C=C\C(=O)O)c1c(Cl)cccc1CO)C(C)(C)C (centres undefined) | -0.842 and -0.839 | 0.0318 (inactive) and -0.393 (inactive) | -0.525 (inactive) and -0.895 (inactive) | -1.77 (inactive) and -0.93 (inactive) | -0.304 (inactive) and -0.677 (inactive) | -0.107 (inactive) and -0.495 (inactive) | -0.514 (inactive) and -0.291 (inactive) | -0.372 (inactive) and -0.102 (inactive) | -0.554 and -1.29 | -0.191 and 0.1
CCCC[C@@H]1CN2[C@@H](CC[C@@H](C)[C@@H]2c2ccc(Br)cc2)C(=O)O1 | -0.175 and 0.523 | -1.57 (inactive) and -1.39 (inactive) | 0.0509 (inactive) and 0.231 (inactive) | 0.466 (inactive) and -0.248 (inactive) | -0.221 (inactive) and -0.175 (inactive) | 0.229 (inactive) and -0.0641 (inactive) | 0.777 (inactive) and 0.606 (inactive) | 0.535 (inactive) and -1.07 (inactive) | 0.387 and 0.756 | 0.0537 and -0.185
COC(=O)C1=C2N(Cc3ccccc3)C(C)=C(C(=O)OC)[C@@H](c3ccccc3)N2C(=O)[C@](O)(C(=O)OC)C1 | 1.08 and -0.565 | -0.875 (inactive) and -0.828 (inactive) | 0.7 (inactive) and 0.349 (inactive) | 0.268 (inactive) and -0.608 (inactive) | -0.318 (inactive) and 0.216 (inactive) | -0.321 (inactive) and 0.0615 (inactive) | 0.0099 (inactive) and -0.163 (inactive) | -0.184 (inactive) and -0.224 (inactive) | 1 and -0.272 | 0.0623 and 0.43
C[N+](C)(C)CCCCCCNC(=O)[C@H]1C[C@H]2C(=O)N[C@@H](CCCC[N+](C)(C)C)C(=O)N2[C@H]1c1ccc(O)cc1 | -0.0179 and -0.609 | -0.214 (inactive) and 0.205 (inactive) | -0.0993 (inactive) and -1.52 (inactive) | -1.01 (inactive) and -0.373 (inactive) | 2.63 (inactive) and 0.351 (inactive) | 0.281 (inactive) and 0.826 (inactive) | 0.0781 (inactive) and 0.75 (inactive) | -0.978 (inactive) and 1.03 (inactive) | -0.818 and -0.584 | -0.22 and -0.265
CC(C)N1CC=CC23O[C@@H]4C=CCCOC(=O)C4[C@H]2C(=O)N(C(C)CO)[C@@H]3C1=O (some centres undefined) | -0.0777 and -1.21 | -1.44 (inactive) and 0.111 (inactive) | 0.963 (inactive) and 0.93 (inactive) | -0.0877 (inactive) and 1.49 (inactive) | – | -1.2 (inactive) and 0.934 (inactive) | 1.2 (inactive) and 1.42 (inactive) | 0.847 (inactive) and 1.13 (inactive) | 1.32 and 0.67 | -0.128 and -0.133
C#CCCCON=C1C[C@@H](O)[C@@H](O)[C@@H]2[C@@H]3C(=O)N(C4CCCCC4)C(=O)[C@@H]3CC[C@H]12 | -0.477 | -0.248 (inactive) | -2.78 (inactive) | -0.822 (inactive) | -0.568 (inactive) | -0.126 (inactive) | 0.331 (inactive) | 0.771 (inactive) | -1.08 | -0.0945
CCOC(=O)NN=C1C[C@@H](O)[C@@H](O)[C@@H]2[C@@H]3C(=O)N(Cc4ccc5c(c4)OCO5)C(=O)[C@@H]3CC[C@@H]12 | 0.321 | -0.143 (inactive) | 0.591 (inactive) | -0.225 (inactive) | 0.246 (inactive) | 0.52 (inactive) | 0.69 (inactive) | 0.819 (inactive) | 0.457 | -0.492
C[C@@H]1CC[C@H]2C(=O)O[C@H](CN=[N+]=[N-])CN2[C@H]1c1ccc(Br)cc1 | -0.528 and 0.231 | -3.44 (inactive) and -4.5 (inactive) | -0.586 (inactive) and 0.637 (inactive) | 0.41 (inactive) and 0.841 (inactive) | 1.39 (inactive) and -0.0204 (inactive) | -0.505 (inactive) and 1.67 (inactive) | -0.686 (inactive) and -0.801 (inactive) | -0.633 (inactive) and -1.31 (inactive) | -1.38 and 0.417 | 0.0871 and 0.277
COc1ccc(O[C@H]2C=C[C@@H](c3ccccc3)O[C@@H]2COC(=O)CCC(C)=NO[C@H](C)c2cn([C@H](CO)Cc3ccccc3)nn2)cc1 | 0.327 and 0.346 | 0.496 (inactive) and 1.83 (inactive) | 0.149 (inactive) and -0.116 (inactive) | 0.899 (inactive) and -0.413 (inactive) | -1.31 (inactive) and -0.491 (inactive) | 0.581 (inactive) and 1.67 (inactive) | 0.521 (inactive) and 0.693 (inactive) | -0.313 (inactive) and 0.596 (inactive) | 0.651 and 0.198 | -0.252 and -0.188
CO[C@H]1COC(=O)CC=C[C@H](C)[C@H](OC)COC(=O)[C@@H](C)COC(=O)CC=C[C@@H]1C | 0.492 and 0.464 | -0.415 (inactive) and -1.07 (inactive) | 0.429 (inactive) and 0.802 (inactive) | 0.175 (inactive) and 0.55 (inactive) | -0.519 (inactive) and -0.118 (inactive) | -0.436 (inactive) and -0.638 (inactive) | 0.945 (inactive) and 1.12 (inactive) | 0.658 (inactive) and 1.09 (inactive) | 0.168 and 0.365 | 0.0256 and -0.202
CCOC(=O)C[C@H]1[C@H](OC(=O)c2ccccc2-c2ccccc2)[C@@H](NC(=O)Cc2ccc(OC)cc2)c2cc(OCCCO)ccc2N1C(=O)c1ccc2ccccc2n1 | 0.528 and 0.85 | -1.31 (inactive) and -0.5 (inactive) | 1.19 (inactive) and 0.644 (inactive) | 0.34 (inactive) and 0.282 (inactive) | 0.456 (inactive) | -0.484 (inactive) and -0.0944 (inactive) | 2.5 (inactive) and 0.544 (inactive) | 1.25 (inactive) and 0.422 (inactive) | -0.0946 and 0.108 | -0.289 and 0.299
